This is an account of results in PubChem BioAssay (NCATS).

Records with an inconclusive call do not appear. Active and inactive are the calls of the source. Calls follow the shape of the full dose curve.
Potency is read from the fitted curve at half-maximal effect.

This assay in a line: Primary qHTS to identify inhibitors of SARS-CoV-2 cell entry (AID 1645846). Also: nearly all actives have a fitted effect of over 45% in size. To be noted: SARS-CoV-2 pseudovirus cell entry assay, luminescence; activity change, negative = inhibition: at 57.1 µM (top of the series) unless noted. The method, boiled down:
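Data are normalized to wells receiving SARS-CoV-2-S pseudoparticles and those given bald particles. Entry signal was luciferase luminescence in stable hACE2 Expi293F cells, 48 hr post-infection, after 1 hr compound pretreatment.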
In the case of `C[C@@H](O)[C@@H]1NC(=O)[C@H](CCCCN)NC(=O)[C@@H](Cc2c[nH]c3ccccc23)NC(=O)[C@H](Cc2ccccc2)NC(=O)[C@@H](NC(=O)[C@H](N)Cc2ccccc2)CSSC[C@@H](C(=O)N[C@H](CO)[C@@H](C)O)NC1=O`, the activity change, negative = inhibition is -12.9% [at 27.1 µM].

Regarding `CN(C)CCOc1ccc(-c2nc(-c3ccc4c(c3)CC/C4=N\O)c(-c3ccncc3)[nH]2)cc1`, the Potency was 12.6 µM (active).

Regarding `CC(C)Nc1cc(-c2c[nH]c(C(=O)N[C@H](CO)c3cccc(Cl)c3)c2)c(Cl)cn1`, the Potency is 31.6 µM (active).

On to `COc1cc(OCc2cccc(-c3ccccc3)c2C)cc(OC)c1CN1CCCC[C@H]1C(=O)O`, for which the activity change, negative = inhibition was -88.4%.

As for `O=C(/C=C/c1cccnc1)NCCCCC1CCN(C(=O)c2ccccc2)CC1`, the activity change, negative = inhibition is -96.7%.

Take `COc1cc2c(Oc3ccc4[nH]c(C)cc4c3F)ccnc2cc1OCC1(N)CC1`: the Potency is 11.2 µM (active).

Turning to `COc1cc(N2CCN(C(C)=O)CC2)ccc1Nc1ncc(Cl)c(Nc2ccc(N3CCN(C(C)=O)CC3)cc2OC)n1`, the activity change, negative = inhibition is -12.2%.

As for `CC(C)Oc1ccc(-c2nc(-c3cccc4c3CC[C@@H]4NCCO)no2)cc1C#N`, the result was inactive.

In the case of `Cc1c(NC(=O)c2cc(C(N)=O)nc3cc(F)ccc23)c(C(F)(F)F)nn1Cc1ccc(C(C)(C)C)cc1`, the activity change, negative = inhibition was -95.1%.

As to `CNC(=O)c1ccc(Nc2ncc(C(F)(F)F)c(NCc3nccnc3N(C)S(C)(=O)=O)n2)cc1`, the Potency was 0.891 µM (active).

`Cc1noc(-c2ccc(-c3ccc(C4(C(=O)O)CC4)cc3)cc2)c1NC(=O)O[C@H](C)c1ccccc1`: the Potency was 35.5 µM (active).
